Assay outcomes as filed in PubChem.
ST2 inh = blocks human ST2 binding to IL-33 | Q01638 | AlphaLISA ST2-Fc/biotin-IL-33 interaction, 1 h | inhibition, % for hits at 17 µM | 78,000 tested, 2.3% active | AID 1259354; in the data active means inhibition above about 30%
Target sequence (Q01638 whole entry, looked up): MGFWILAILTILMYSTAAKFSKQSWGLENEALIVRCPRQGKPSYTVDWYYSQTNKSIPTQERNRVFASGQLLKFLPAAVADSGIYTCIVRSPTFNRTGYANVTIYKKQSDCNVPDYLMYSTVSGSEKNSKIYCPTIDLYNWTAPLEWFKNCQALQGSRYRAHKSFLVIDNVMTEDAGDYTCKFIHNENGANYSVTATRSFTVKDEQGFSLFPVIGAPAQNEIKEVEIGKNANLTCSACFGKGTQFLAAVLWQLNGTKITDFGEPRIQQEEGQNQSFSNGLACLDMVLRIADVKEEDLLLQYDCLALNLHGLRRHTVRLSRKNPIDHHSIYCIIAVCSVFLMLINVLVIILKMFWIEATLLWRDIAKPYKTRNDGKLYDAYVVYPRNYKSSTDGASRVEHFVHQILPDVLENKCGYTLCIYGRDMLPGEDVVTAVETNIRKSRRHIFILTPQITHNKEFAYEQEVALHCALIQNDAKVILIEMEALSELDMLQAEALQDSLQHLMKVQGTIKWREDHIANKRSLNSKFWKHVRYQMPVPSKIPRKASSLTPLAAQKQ
Of the large screens only hits and unclear results are named; the others gave an inactive call; ! = not active in a repeat. Shown is part of a subset that was picked to be rich in hits.

COc1c(-c2ccc(O)c(O)c2)oc2cc(O)cc(O)c2c1=O	none
CCn1nc(C)cc1C(=O)NCCn1c(C)cc(C)nc1=O	none
Cc1ccc(SC2=C(N3CCOCC3)C(=O)N(c3cc(C)cc(C)c3)C2=O)cc1	ST2 inh 43%
CCOc1ccc(NC(=O)c2ccccc2OCC)c([N+](=O)[O-])c1	ST2 inh 42.0%
Oc1oc(-c2ccccc2)nc1C=Nc1cccc(Cl)c1	none
COC(=O)c1ccc(NC(=O)CN2CCN(Cc3ccccc3)S2(=O)=O)cc1	none
O=C1N(CCc2ccccc2)C[C@@H]2C[C@@H](c3cnc(-c4ccccc4)s3)N3CCC[C@@]123	none
COc1ccc(C(=O)Nc2c3c(nn2C(C)(C)C)CS(=O)C3)cc1 (stereo not drawn)	none
Cc1ccc2[nH]c(CNC(C)c3cnn(-c4cccc(F)c4)c3C)c(C)c2c1 (stereo not drawn)	ST2 inh 32%
O=C1c2ccccc2C(=O)N1CN(C(=O)c1ccccc1)c1ccc(Br)cc1	none
CCOC(=O)C1Nc2c(ccc(C(=O)O)c2C)C2C=CCC12 (stereo not drawn)	none
S=C(Nc1ccc(Cl)cc1)N[C@H]1CO[C@H]2[C@@H]1OC[C@H]2OCc1ccccc1	none
CCN1C(=O)N(C2Cc3ccccc3C2)C(=O)C12CCN(C1CCOCC1)CC2	none
Cc1cc(C)nc(NS(=O)(=O)c2ccc(NC(=O)c3ccc(-c4ccccc4)cc3)cc2)n1	none
COC(=O)Oc1cc2oc(=O)sc2cc1Cl	none
Oc1oc(-c2ccc(Br)cc2)nc1C=Nc1cc(Cl)ccc1Cl	none
CCOC(=O)C1(CCc2ccccc2)CCCN(C(=O)CCN2CCCCO2)C1 (stereo not drawn)	none
CCOc1cc(C(=O)Nc2sc3c(c2C(N)=O)CCCCC3)cc(OCC)c1OCC	none
O=C(c1cccnc1)N1N=C(c2ccc(Cl)cc2)CC1(O)C(F)(F)F (stereo not drawn)	none
Cc1ccc(NCC(=O)c2ccc([N+](=O)[O-])cc2)cc1	ST2 inh 36%
C=CCN1C(=Nc2cccnc2)SCC1(O)c1ccccc1 (stereo not drawn)	ST2 inh 53.0%
CC(=O)Nc1ccc(N2CCOCC2)cc1	none
O=C(Cc1ccccc1)N1CCN=C1SCc1ccccc1F	none
COc1ccccc1Cc1noc(/C=C/c2ccccc2Cl)n1	none
CN(C)c1ccc(/C=C2\N=C(c3ccccc3)OC2=O)cc1Br	ST2 inh 41%
O=C(Nc1ccccc1F)c1ccccc1	none
O=c1[nH]nc(Cc2ccccc2)c2ccccc12	none
Cc1ccc(Nc2nnc(Cc3ccccc3)c(=O)[nH]2)cc1	none
CCCCSc1nnc2c(n1)OC(c1ccsc1)N(C(C)=O)c1ccccc1-2 (stereo not drawn)	none
COc1ccc(Cl)cc1-n1nc(C(C)C)nc1-c1ncn[nH]1	none
Cc1ccc(CNC(=O)c2cc(-c3ccc(Cl)s3)nc3ccccc23)o1	none
CC(=O)Nc1ccc(NC(=O)Nc2ccccc2)cc1	none
CNC(=O)[C@@H]1C[C@H](N)CN1C(=O)CCn1cnc2ccccc21	none
CSc1nsc(SC)c1NC(=O)N1CCOCC1	none
Cc1[nH]n(-c2ccccc2)c(=O)c1C=Nc1ccc([N+](=O)[O-])cc1Cl	none
Cc1ccc(S(=O)(=O)Nc2c(F)c(F)c(F)c(F)c2Cl)cc1	none
O=C(/C=C/c1ccccc1)CC(O)CCc1ccccc1 (stereo not drawn)	none
CCN1C(C(=O)c2ccccc2)=C(Nc2ccccc2C)c2ccccc2S1(=O)=O	ST2 inh 31%
CCSC1=N/C(=C\c2cc3c(cc2Cl)OCO3)C(=O)S1	none
CC1(C)Cc2ccccc2-c2nc(-c3ccccc3)oc(=O)c21	ST2 inh 41.0%
CC(C)=Cc1oc2c(Cl)cc(Cl)cc2c1N1CCOCC1	ST2 inh 30.0%
COc1ccc(NS(=O)(=O)c2ccc(NC(=O)Nc3ccc(Cl)cc3)cc2)cc1	none
CCN(CC)c1ccc(C2C(C(=O)Nc3cc(C)ccn3)=C(C)NC3=C2C(=O)CCC3)cc1 (stereo not drawn)	none
CCCCOc1ccc(C(=O)N=c2sc(C(=O)OCC)c(C)n2C)cc1	none
O=[N+]([O-])c1cc2c(cc1C=Nc1ccc(I)cc1)OCO2	none
C=CCn1c(SCC(=O)Nc2ccccc2[N+](=O)[O-])nc2sc(CC)cc2c1=O	ST2 inh 30%
CCCOc1cccc(C(=O)Nc2ccccc2Cl)c1	none
CC(C)NC(=O)[C@@H]1C[C@H](N)CN1Cc1ccnn1-c1ccccc1	none
CCOc1ccc2c(C)c(Cc3ccccc3)c(=O)oc2c1	none
Cc1cc(C)[n+]2c(c1C#N)SCC2C(Br)c1ccccc1 (stereo not drawn)	ST2 inh 58%
CCc1cn[nH]c1C1CCN(c2noc(-c3ccccc3)n2)CC1	none
Cc1[nH]nc(-c2ccccc2)c1Br	none
COc1cc(C2NC(=O)NC(C)=C2C(=O)OCC(C)C)ccc1OCc1ccccc1 (stereo not drawn)	none
CN(CC(=O)N1CC=C(c2ccccc2)CC1)S(=O)(=O)c1ccc2c(c1)CCC(=O)N2	none
CC(=O)N1CCc2cc(N3C(=O)c4ccccc4C3=O)ccc21	none
CC1(C)CC(=O)C2=C(C1)Nc1cc(C(=O)c3ccccc3)ccc1NC2c1ccco1 (stereo not drawn)	none
CCCCOc1ccc(/C=c2\sc3nc(=O)c(C)nn3c2=O)cc1	none
COC(=O)c1c(C)oc2cc(Br)c(OCc3ccccc3C)cc12	none
COc1ccc(F)c(-c2ccc(CNC(C)=O)cn2)c1	none
O=C(Nc1ccc(F)cc1)c1c[nH]c(=O)n(-c2ccccc2)c1=O	none
Cc1cc(C)c(C#N)c(SCC(=O)c2ccc(F)cc2)n1	none
Cc1cccc2nc(C(=O)N3CCc4c(cc(-c5ccncc5)c(=O)n4CCN4CCCCC4)C3)cn12	none
Cc1ccc(C2=N/C(=C\c3ccccc3)C(=O)O2)cc1[N+](=O)[O-]	none
O=C1CC(NC2CCN(Cc3ccco3)CC2)CN1CCc1ccccc1 (stereo not drawn)	none
O=C(Nc1ccc2oc(-c3ccncc3)nc2c1)C1CCCCC1	none
CN(C(=O)CCCn1c2ccccc2c(=O)c2ccccc21)C1CCCCC1	none
COc1ccc(-c2ccc(/C=C3/C(=O)NN(c4ccc(C)c(Cl)c4)C3=O)o2)c([N+](=O)[O-])c1	ST2 inh 41%
COc1ccc([N+](=O)[O-])cc1NC(=O)c1ccoc1C	none
COc1ccc2nc3sc(C(=O)NCc4ccccc4OC)cc3cc2c1	none
COc1ccc2cc3cc(C(=O)Nc4cccc(SC)c4)oc3nc2c1	ST2 inh 34.0%!
COc1cccc(CC2CN(C(=O)CCc3cnccn3)CCO2)c1 (stereo not drawn)	none
NS(=O)(=O)c1ccc(Nc2nc3nonc3nc2Nc2ccc(S(N)(=O)=O)cc2)cc1	none
Nc1ccc(/C=C/C2C=CC=CC2)cc1 (stereo not drawn)	ST2 inh 47%
CC(=O)Nc1ccc(N=Cc2ccc(Cl)cc2)cc1	none
O=C(NC1CCCCC1)c1cc(-c2ccc3c(c2)OCO3)on1	none
Cc1[nH]c2ccccc2c1C(C[N+](=O)[O-])c1ccco1 (stereo not drawn)	ST2 inh 36%
CC1(C)Cc2ccccc2-c2nnc(-c3ccccc3)n21	none
Fc1ccc(C2Nc3ccc(Cl)cc3C3C=CCC32)cc1 (stereo not drawn)	none
CCc1cccc(CC)c1NC(=O)CN1C(=O)C2C3CCC(C3)C2C1=O (stereo not drawn)	none
